# FBW7 act = human FBW7 E3 ligase activation, primary screen. AID 1259310. normalized activity (activation), % at 26.1 µM. AlphaScreen FBW7–phospho-cyclin E peptide binding, activator screen. actives 0.13% (n = 650,000). Q969H0; in the data active = normalized activity above about 1.9%;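 note: purified mutant Fbw7 with reduced substrate affinity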
# TEAD-YAP block = TEAD-YAP interaction inhibition; HEK-TIYL cells, TEAD-Gal4/YAP UAS-luciferase luminescence; inhibition, % at 9.12 µM; actives 1.4% (n = 640,000); in the data active = inhibition above about 32%;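 note: 0% = median of test compound wells and 100% = reference inhibitor wells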
# MITF primary = human MITF inhibition, primary screen; AlphaScreen MITF homodimerization, bead proximity signal; actives 0.91% (n = 650,000); inhibition, % at 2.6 µM; O75030; in the data active = inhibition above about 50%;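 note: 0% = vehicle wells with protein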
# GPR151 activ = activates the human receptor GPR151; Q8TDV0; PathHunter beta-arrestin GPR151 cells, luminescence; actives 1% (n = 650,000); activation, % at 11.2 µM; in the data active = activation above about 4.9%;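 note: 0% = median of compound wells and 100% = cells with positive control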
# Target sequence (Q8TDV0 whole entry, looked up): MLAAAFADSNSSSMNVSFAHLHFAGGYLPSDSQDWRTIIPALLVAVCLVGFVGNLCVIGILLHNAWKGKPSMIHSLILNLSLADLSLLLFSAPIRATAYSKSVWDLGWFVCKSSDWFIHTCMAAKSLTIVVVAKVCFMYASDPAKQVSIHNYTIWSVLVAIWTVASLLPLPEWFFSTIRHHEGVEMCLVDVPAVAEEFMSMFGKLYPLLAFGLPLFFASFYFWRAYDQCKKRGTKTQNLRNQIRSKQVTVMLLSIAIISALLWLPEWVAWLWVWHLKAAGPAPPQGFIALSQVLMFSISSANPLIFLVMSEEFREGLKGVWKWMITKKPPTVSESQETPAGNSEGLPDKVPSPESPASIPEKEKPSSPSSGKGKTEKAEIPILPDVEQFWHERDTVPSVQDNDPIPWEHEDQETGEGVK
# MITF confirm = confirmation of human MITF inhibitors; inhibition, % at 2.6 µM; actives 16% (n = 4,700); shares compounds with MITF primary; AlphaScreen MITF homodimerization, biotin/His-MITF beads;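 active = inhibition above a cutoff derived from the DMSO control wells, cut at about 28% in these data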;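 note: 0% = MITF dimer wells with DMSO only; inhibitors lower the bead chemiluminescence by keeping MITF from dimerizing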
# AS interf DR = AlphaScreen optical interference, dose response counter-screen. AlphaScreen optical interference counterscreen, cell-free. shares compounds with MITF primary. IC50, µM. actives 6% (n = 480). AID 1259373; call rule not given here
# AS interf ctr = AlphaScreen optical interference, counter-screen; shares compounds with MITF primary; LysRS AlphaScreen counterscreen, signal interference, triplicate; AID 1259376; inhibition, % at 2.6 µM; actives 7.6% (n = 4,700);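 active = inhibition above a cutoff derived from the DMSO control wells, cut at about 30% in these data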
# * marks the source's active call; other numbers are inactive results; nt = not tested or not shown. A selection: hits, their analogues and other compounds. The true share with any hit is near 3.4%.
SMILES,FBW7 act,TEAD-YAP block,MITF primary,GPR151 activ,MITF confirm,AS interf ctr,others
COc1ccc(OC)c(CN2CCN(Cc3cc(OC)c(OC)c(OC)c3)CC2)c1,-0.1,-10.5,68.3*,0.8,9.0,15.2,
O=C(Nc1ccc2[nH]ncc2c1)C1CCN(C(=O)c2ccccc2F)C1 (stereo unspecified),0.4,-1.2,-10.1,1.5,nt,nt,
Cc1noc(C)c1-c1cncc(C(=O)Nc2ccccc2)c1,0.1,2.2,4.1,-1.2,nt,nt,
CCN1CCN(CCOc2ccc3ccccc3c2Cl)CC1,-0.4,-2.4,58.4*,-0.5,10.9,19.4,
O=C(O)COc1cc([N+](=O)[O-])cc2cccnc12,-0.6,-4.0,15.8,2.6,nt,nt,
O=C(COc1ccccc1)Nc1ccc(-c2nc3cccnc3s2)cc1,-0.2,-21.0,-5.9,-1.0,nt,nt,
C/C(=N\Nc1ccc(S(=O)(=O)O)cc1)c1cccc(Br)c1,-0.5,-7.2,56.3*,-0.1,38.5*,12.4,AS interf DR=>6.48
O=C(NCc1cccnc1)c1ccnc(-c2cccs2)c1,0.0,9.4,50.9*,-0.1,29.8*,-3.0,AS interf DR=>6.93
COc1ccccc1NC(=O)NNC(=O)CSc1nc2ccccc2s1,0.1,2.4,6.6,0.1,nt,nt,
Cc1ccc(NC(=O)CN(C)C(=O)COc2ccc(C#N)cc2)cc1,0.1,3.8,8.3,0.1,nt,nt,
O=C1NC(=O)C(Cc2cc(Cl)c3cccnc3c2O)C(=O)N1,-0.2,3.1,57.7*,0.6,82.1*,84.6*,
O=C(c1cccnc1)N1CCN(Cc2ccc(Br)cc2)CC1,-0.5,6.5,69.5*,3.2,-4.9,-4.4,
CC(=O)N1CCN(c2ccc(NC(=S)NC(=O)c3ccccc3)cc2)CC1,0.0,-7.2,51.7*,0.1,7.7,19.7,
Cc1nc2c(C(=O)NCCc3ccccc3)c[nH]n2c(=O)c1Cl,-0.1,0.3,14.5,-0.8,nt,nt,
COc1cccc(NC(=O)CSc2nnc(-c3ccncc3)n2-c2ccccc2C)c1,0.0,14.4,-22.5,-0.3,nt,nt,
O=C1CC(c2ccccc2)CC2=C1C(c1cccc(OC(=O)c3ccccc3)c1)N(C(=O)c1ccccc1)c1ccccc1N2 (stereo unspecified),0.0,-5.1,2.2,-0.8,nt,nt,
O=C(CNCc1ccccc1F)N1CCN(C(=O)CNCc2ccccc2F)CC1,0.0,6.5,60.7*,-0.4,2.2,17.6,
Cc1nc(Nc2cccc(N(C)C)c2)nc(Nc2cccc(N(C)C)c2)c1[N+](=O)[O-],-0.8,-2.2,26.2,1.5,nt,nt,
COc1ccc(NC(=O)CSc2nnc(C(O)c3ccccc3)n2C)cc1 (stereo unspecified),0.2,-2.5,-7.4,-0.3,nt,nt,
Cc1ccc(OCCN2CCNCC2)c([N+](=O)[O-])c1,-0.1,-19.6,50.2,0.4,nt,nt,
O=C(NCC(O)C(=O)N1CCOCC1)c1cccc(Nc2ccc3[nH]ncc3c2)n1 (stereo unspecified),0.2,8.0,57.3*,0.1,62.4*,7.5,AS interf DR=>6.48
Cc1nn(-c2ccccc2)cc1/C=N/Nc1ncnc(N)c1[N+](=O)[O-],0.1,1.1,-11.1,-1.4,nt,nt,
Oc1c(Br)cc(Br)cc1/C=N/Nc1ccccn1,0.2,17.8,26.5,-0.6,nt,nt,
O=C(NNC(=S)Nc1cccc([N+](=O)[O-])c1)c1ccccn1,-1.6,-11.9,115.4*,-1.0,115.6*,100.3*,
Cc1ccc(OCCN2CCCCC2)c([N+](=O)[O-])c1,-0.1,-7.0,64.1*,1.5,19.4,14.2,
SMILES,FBW7 act,TEAD-YAP block,MITF primary,GPR151 activ,MITF confirm,AS interf ctr,others
C=CCc1cc(OC)ccc1OCCNCCN,-0.1,5.9,24.0,1.1,nt,nt,
O=C(NCc1ccccc1Cl)C1CCC(Cn2c(SCc3cccc([N+](=O)[O-])c3)nc3ccccc3c2=O)CC1 (stereo unspecified),-0.2,-13.2,-6.2,1.0,nt,nt,
Cn1c(-c2ccc(F)cc2)cnc1NCc1cccc([N+](=O)[O-])c1,0.2,-1.8,58.8*,-0.1,-4.2,-4.5,
CCN1CCN(S(=O)(=O)c2c(C)c(C)cc(C)c2C)CC1,0.1,0.7,-1.3,-0.5,nt,nt,
C=CCOc1ccccc1CNC1CCN(Cc2ccccc2)CC1,-0.1,3.6,52.7*,-1.4,14.1,18.1,
CCC(=O)NNC(=O)C(C)Oc1ccc(Cl)cc1Cl (stereo unspecified),0.2,-9.4,10.7,0.8,nt,nt,
COc1cccc(CN2CCN(Cc3ccccn3)CC2)c1OC,-0.4,-7.6,63.9*,-0.1,-4.3,13.1,
Cc1ccc(C)n1C(Cc1c[nH]c2ccccc12)C(=O)O (stereo unspecified),-0.9,-6.2,87.4*,-0.6,72.6*,14.0,AS interf DR=>6.48
FC(F)(F)c1ccc(Nc2nc(NC3CC3)c3ncn(-c4ccsc4)c3n2)cc1,-0.2,11.3,1.3,2.2,nt,nt,
Cc1cc(/C=C2/C=CC(=O)O2)oc1C,0.4,7.0,75.3*,-1.7,72.2*,10.1,AS interf DR=>7.29
CN1CCC(N(C)Cc2c(F)cccc2Cl)CC1,-0.2,7.0,52.5*,3.8,18.0,7.1,
COc1cc(CN2CCN(Cc3ccccc3C(F)(F)F)CC2)cc(OC)c1O,0.1,-1.1,67.7*,-1.4,1.6,23.3,
Cc1cc(OCCOCCN2CCOCC2)cc(C(C)C)c1,0.6,1.7,65.0*,-2.9,11.3,11.0,
Cc1ccc(CSc2nc(=O)[nH]c3c2CCCC3)cc1,0.1,1.2,27.6,0.3,nt,nt,
CCc1ccc(CN2CCc3nnc(C(NC(=O)c4ccccn4)C(C)C)n3CC2)cc1 (stereo unspecified),0.6,9.4,8.2,-1.3,nt,nt,
CN(c1ccccc1)S(=O)(=O)c1ccc(/C(O)=C(\C#N)c2nc3ccccc3n2C)cc1,-0.2,0.5,61.7*,-0.4,-5.1,4.7,
COc1ccc(-c2cc(C3CC3)nc(SCC(N)=O)c2C#N)cc1,-0.2,13.9,51.5*,-0.8,-3.6,-5.1,
CCOc1ccccc1NC(=O)CCc1nnc2ccc(N3CCCCC3)nn12,0.5,5.8,11.9,-1.8,nt,nt,
O=C(CCN1C(=O)c2ccc([N+](=O)[O-])cc2C1=O)Nc1cc(Cl)ccc1O,-0.2,1.7,3.8,0.3,nt,nt,
O=C(CC1Sc2ccc(C(F)(F)F)cc2NC1=O)Nc1ccc(Br)cc1 (stereo unspecified),0.2,3.3,5.6,1.5,nt,nt,
Cc1ccc(-c2nc3cc(NC(=S)NC(=O)c4ccco4)ccc3o2)cc1,0.8,-46.4,14.0,0.3,nt,nt,
CN(C)CCN1C(=O)CC2(CCCC2)CC1=O,-0.2,5.2,-11.2,-1.0,nt,nt,
COCCNCCCOc1ccc(C(C)(C)c2ccccc2)cc1,0.2,10.2,84.9*,-1.1,1.9,7.2,
CC[C@H](C)[C@@H]1NC(=O)[C@H]2CN(C(=O)NCc3ccccc3)CCN2C1=O,-0.1,9.1,74.3*,-0.7,66.3*,-7.0,AS interf DR=>6.48
CCC(C)NCCOCCOc1ccc(Br)cc1 (stereo unspecified),-0.1,4.0,26.1,1.2,nt,nt,
COc1ccc(CN2CCN(Cc3ccccc3C(F)(F)F)CC2)c(OC)c1OC,-0.1,2.7,58.7*,-0.6,5.4,15.6,

# Source: PubChem BioAssay (The Scripps Research Institute Molecular Screening Center)
